Only some compounds are listed: those with a hit (about 3.6% of all), similar ones and a draw of the others.
Sm TGR block: blocks Schistosoma mansoni thioredoxin glutathione reductase | Potency, µM (top dose mostly 114 µM), inactives show at the top dose activity change, negative = inhibition, usual class: inhibitors | purified TGR, DTNB reduction, TNB absorbance 405 nm | 3% of 360,000 active | Q962Y6; further: nearly all actives have a fitted effect of over 60% in size
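First, TGR (20 nM dispensed) and NADPH were mixed with compound. Second, a 15 min room-temperature incubation followed. Third, further NADPH and then DTNB were added to start the reaction. Finally, TNB absorbance was monitored kinetically.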
AmpC inh detg: inhibitors of E. coli AmpC beta-lactamase with detergent; AmpC hydrolysis of nitrocefin, absorbance 480 nm, 0.01% Triton; P00811; 0.041% of 370,000 active; Potency, µM (titrated, usually from 114 µM), without a hit: top-dose activity change, negative = inhibition, actives largely listed as inhibitors;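 further: 0% = no-compound wells and -100% = no-enzyme wells; nearly all actives have a fitted effect of over 25% in size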
Target sequence (P00811 whole entry, looked up): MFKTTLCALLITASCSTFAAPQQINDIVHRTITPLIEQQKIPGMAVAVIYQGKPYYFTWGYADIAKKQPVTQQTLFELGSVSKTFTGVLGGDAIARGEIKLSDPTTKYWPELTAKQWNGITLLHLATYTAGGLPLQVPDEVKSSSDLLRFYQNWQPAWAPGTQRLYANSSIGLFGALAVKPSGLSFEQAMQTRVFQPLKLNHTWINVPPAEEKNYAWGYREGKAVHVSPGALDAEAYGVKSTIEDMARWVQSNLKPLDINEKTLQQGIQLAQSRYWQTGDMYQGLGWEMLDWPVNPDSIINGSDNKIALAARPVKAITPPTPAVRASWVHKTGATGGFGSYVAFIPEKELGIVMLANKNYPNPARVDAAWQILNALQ
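AmpC (5.3 nM in the dispensed reagent) in 20 mM phosphate pH 7.0 with 0.01% (detergent screen) or 0.0001% Triton X-100 was preincubated with compounds for 15 min at room temperature. Nitrocefin was then added from an 800 uM solution, and hydrolysis was followed at 480 nm.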
AmpC no deterg: AmpC beta-lactamase inhibition without detergent; P00811; AmpC nitrocefin hydrolysis, absorbance 480 nm, 0.0001% Triton; Potency, µM (top dose mostly 57.1 µM), for the others: top-dose activity change, negative = inhibition, usual class: inhibitors; 0.52% of 330,000 active; AID 485341;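 further: plate controls were no compound for no effect and no enzyme for full effect; nearly all actives have a fitted effect of over 20% in size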
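20 mM phosphate pH 7.0 + 0.01% (detergent screen) or 0.0001% Triton X-100; 5.3 nM AmpC reagent; cpd preinc 15 min RT; nitrocefin (800 uM stock) to start; A480 q20 s × 4 min; Activity was normalised to no-enzyme and no-compound control wells.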
FBPA Giardia inh: Giardia lamblia aldolase inhibition; purified Giardia FBPA; Potency, µM (series often up to 59.6 µM), without a hit: at the highest dose activity, negative = inhibition, hits mostly inhibitors; 0.71% of 290,000 active; AID 2451; further: nearly all actives have a fitted effect of over 55% in size
Target sequence (A8B2U2 whole entry, looked up): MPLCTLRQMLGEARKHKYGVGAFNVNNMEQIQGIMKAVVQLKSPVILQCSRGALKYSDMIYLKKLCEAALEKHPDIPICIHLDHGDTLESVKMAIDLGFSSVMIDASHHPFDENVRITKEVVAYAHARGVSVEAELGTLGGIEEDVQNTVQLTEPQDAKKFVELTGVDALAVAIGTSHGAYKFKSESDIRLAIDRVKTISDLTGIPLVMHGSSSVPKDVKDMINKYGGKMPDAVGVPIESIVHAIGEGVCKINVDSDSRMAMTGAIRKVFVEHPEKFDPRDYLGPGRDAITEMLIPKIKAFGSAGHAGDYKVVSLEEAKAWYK
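Giardia FBPA (40 nM reagent) was preincubated 10 min at RT with compound (up to 57.5 uM final), then substrate plus GAPDH/TPI/NAD/arsenate coupling system with diaphorase/resazurin was added; resorufin fluorescence (525/598 nm) was read after 20 min.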
An asterisk follows results filed as active; u = inconclusive; x = no result shown; [ ] = remark or other dose. The call rests on the fitted dose curve; in most records, active means well fitted curve in the direction sought with a large enough effect; inconclusive means small, poorly fitted or top-dose-only effect, or another doubt; inactive means no such curve, though single readings can be large; an effect the other way counts as inactive or inconclusive. Unless noted, on the % scale 0 is the no-effect control and ±100 the full control effect; potency means the concentration at half of the fitted maximal effect.

SMILES | Sm TGR block | AmpC inh detg | AmpC no deterg | FBPA Giardia inh
Nc1ccc(C(=O)N/N=C/c2cn(Cc3ccc(F)cc3)c3ccccc23)cc1 | 2.4% | -12.6% | -39.9% | 4.0%
Cc1ccc(N(CC(O)COCc2ccco2)S(=O)(=O)c2ccc(C)cc2)cc1 (configuration not stated) | 8.91µM* | u | 0.9% | 7.7%
Cc1cc(NC(=O)CSc2cn(CCNC(=O)c3ccc(Cl)cc3)c3ccccc23)no1 | 9.6% | 2.9% | 10µM* | 23.9%
COc1ccc(-c2nnc3n2N=C(c2c(OC)cccc2OC)CS3)cc1OC | x | x | x | 1.9%
CCCCSc1nnc([C@@H]2CCCN2C(=O)OC(C)(C)C)o1 | -4.5% | 31.6µM* | 64.2% | 1.5%
O=C(COC(=O)c1ccc(Cl)cc1[N+](=O)[O-])NNC(=O)c1cccs1 | 56.2µM* | -10.5% | -21.1% | x
COc1ccc(Cn2nnnc2C(c2cc3ccc(OC)cc3[nH]c2=O)N2CCC(C)CC2)cc1 (configuration not stated) | 28.2µM* | 0.1% | 0.0% | u
O=C(CN1CCCN(S(=O)(=O)c2ccc(F)cc2)CC1)Nc1cccc(F)c1 | 39.8µM* | u | 9.7% | -6.1%
O=C(NC1CCCCC1)C(c1ccc(Cl)cc1)N(C(=O)c1ccccn1)c1cccnc1 (configuration not stated) | 0.6%[57.1 µM] | 4.0% | -13.2% | 1.9%
CCC(=O)N1N=C(c2cccs2)CC1c1ccco1 (configuration not stated) | u | 7.2% | 5.7% | 3.6%
C#CCOCCOCCOCCNc1nc(N2CCN(C(=O)CCCCCCCCCCNC(=O)[C@H](CCCCN)n3cc(C[C@@H](C)CC)nn3)CC2)nc(N2CCN(C(=O)CCCCCCCCCCNC(=O)[C@H](CCCN=C(N)N)n3cc(C[C@@H](C)CC)nn3)CC2)n1 | u | u | 270.8% | x
N#CC1(NC(=O)COC(=O)c2ccccc2[N+](=O)[O-])CCCCC1 | -1.3% | -1.6% | -7.8% | x
COc1ccccc1NC(=O)c1ccc(NC(=O)CSc2nnnn2C)cc1 | 5.62µM* | -12.9% | -19.3% | -3.4%
COc1ccc(CC2(CO)CCN(S(=O)(=O)c3cccc4cccnc34)CC2)cc1 | -29.6% | u | 21.2% | 3.2%
C#CCNC(=O)C1=C[C@H](c2ccc3c(c2)OCO3)[C@@H](CCCO)[C@H](OCC)O1 | 44.7µM* | 9.4% | 20.2% | -7.7%
Cc1cc(C)nc(NS(=O)(=O)c2ccc(NC(=S)NC(=O)c3ccco3)cc2)n1 | 14.1µM* | 3.4% | -28.4% | -24.1%
CCCn1c(SCc2nc(-c3ccccc3OCC)no2)nnc1-c1ccc(Cl)cc1 | -12.4% | 2.4% | x | x
COc1ccc(Cn2nnnc2CN(Cc2cc3cc(C)ccc3[nH]c2=O)C2CCCC2)cc1 | 35.5µM* | u | -33.0% | -25.5%
O=c1c(CN2CCN(c3cccc(Cl)c3)CC2)coc2c(Cl)cc(Cl)cc12 | 13.8% | 0.3% | -20.6% | 1.0%
O=C(/C=C/c1ccccn1)c1cc(Cl)cc(Cl)c1O | 39.8µM* | 2.4% | -30.1% | -4.6%
NC(=O)C1CCN(C(=O)CC2(CC(=O)O)CCCC2)CC1 | -8.8% | u | -34.6% | 2.3%
COc1ccc(C(=O)C2CCCN(Cc3ccccn3)C2)c(OC)c1 (configuration not stated) | -13.9%[57.1 µM] | 1.5% | 30.9% | 3.0%
COc1ccc(CN2C(=O)NC(=O)/C(=C\c3ccco3)C2=O)cc1 | u | u | -51.0% | 1.4%
NC(=O)c1ccsc1NC(=O)CSc1nnc(Nc2ccccc2)s1 | 4.3% | 2.0% | 14.1µM* | -11.0%
CCOc1ccc(N2C(=O)CC(NCc3ccc(S(N)(=O)=O)cc3)C2=O)cc1 (configuration not stated) | 3.8% | 0.7% | -5.4% | 2.8%
SMILES | Sm TGR block | AmpC inh detg | AmpC no deterg | FBPA Giardia inh
Cc1ccc(N2C(=O)[C@@H]3[C@H](C2=O)[C@H]2C=C(C(=O)c4ccccc4)C=CN2[C@@H]3C(=O)c2ccc(Cl)cc2)cc1 | 39.8µM* | -10.8% | -33.4% | -16.3%
O=C(c1ccc(CS(=O)(=O)c2ccc(Br)cc2)o1)N1CCOCC1 | 44.7µM* | -2.9% | -6.0% | -2.9%
O=C(Nc1nccs1)c1cc2sccc2n1Cc1ccc(F)cc1 | 0.3% | -9.8% | 22.4µM* | -8.8%
CCNC(=S)Nc1cccc([N+](=O)[O-])c1 | -31.2% | -3.7% | -5.4% | 0.1%
Cc1sc2ncnc(N3CCN(Cc4ccccc4)CC3)c2c1-c1ccc(F)cc1 | 2.5% | 5.3% | -13.5% | 3.3%
O=C(O)c1ccccc1C(=O)OCCc1cc2ccccc2c(=O)o1 | -13.0% | 3.7% | -16.0% | x
O=C1N(Cc2cccc(Cl)c2)C[C@@H]2C[C@@H](c3ccccn3)N3CCC[C@@]123 | 10µM* | 7.2% | 60.9% | -7.0%
Cc1ccccc1COC(=O)c1ccc(-c2nnn(Cc3ccccc3F)n2)cc1 | 8.1% | -0.8% | x | x
CCOC(=O)c1c(C)oc2c1c(C=NCCC(=O)O)c(O)c1ccccc12 | -10.0% | -7.0% | 14.3% | u
Cc1ccc(CNC(=O)Cn2ccc3ccccc3c2=O)o1 | 31.6µM* | -10.5% | -12.8% | 4.3%
COc1ccc(-c2c3c(=O)n(C)c(=O)n(C)c3cn2-c2ccc(O)cc2)cc1 | 44.7µM* | -9.2% | -34.8% | 3.6%
CCCCc1nc2c(c3c1C[C@H](C)OC3)CN(S(=O)(=O)c1ccc(C#N)cc1)CC2 | x | x | x | 4.9%[12.9 µM]
O=S(=O)(NCc1ccccn1)c1ccccn1 | 1.7% | u | -40.1% | 11.8%
Cc1cc(F)ccc1S(=O)(=O)NCC(c1ccco1)S(=O)(=O)c1cccs1 (configuration not stated) | 0.1µM* | 13.2% | x | x
O=C(NCc1ccco1)C(=O)NCC1OCCN1C(=O)c1ccc(Cl)cc1 (configuration not stated) | 17.8µM* | 6.6% | -8.8% | -0.2%
CCOc1ccc(CCNC(=O)COC(=O)/C=C/c2ccc(C)o2)cc1OCC | 50.1µM* | -9.2% | 77.2% | x
O=C(CNc1ccc(C(F)(F)F)cc1[N+](=O)[O-])OCC(=O)c1ccccc1 | 2.4% | 0.1% | -9.0% | -1.9%
COc1cccc(/C=C2\CCC(C3CCCC3)C2=O)c1 (configuration not stated) | 39.8µM* | -1.9% | -30.4% | 8.6%
COC(CSc1ncnc2c1oc1nc3c(cc12)COC(C)(C)C3)OC | 28.2µM* | -4.4% | 6.3% | 2.9%
CCOc1ccc(-n2c(SCc3nc(-c4ccc(OC)cc4)no3)nnc2-c2ccncc2)cc1 | 7.4% | 5.6% | x | x
O=C(CN(Cc1cccs1)C(=O)CNS(=O)(=O)c1ccc(Cl)cc1)NCC1CCCO1 (configuration not stated) | -1.2% | 1.4% | 28.9% | -1.0%
Cc1c(NC2=C(Cl)C(=O)N(c3ccccc3Cl)C2=O)c(=O)n(-c2ccccc2)n1C | 39.8µM* | -8.4% | -18.5% | 7.9%
O=c1[nH]c2cc3c(cc2cc1CN(Cc1nnnn1C1CCCC1)C1CCCC1)OCCO3 | 50.1µM* | -2.0% | -18.3% | -4.9%
O=C(c1ccccc1)n1nnc2ccccc21 | 15.8µM* | 0.1% | x | 3.8%
CC(=NCC1CCCO1)c1c(O)n(Cc2ccccc2)c(=O)[nH]c1=O (configuration not stated) | -20.1% | 6.9% | 2.24µM* | -0.8%
COc1cccc(NC(=O)Nc2nnc(CC(=O)Nc3ccccc3)s2)c1 | -5.9% | -6.0% | 11.2µM* | -3.5%
O=C(Cn1cnc(Cl)c1Cl)c1ccc(F)cc1 | 4.3% | -8.1% | -16.0% | 7.0%
CC(C)N(C1=N/C(=C\c2ccco2)C(=O)N1c1ccccc1)C(C)C | 39.8µM* | -8.0% | -9.3% | -1.2%

Source: PubChem (National Center for Advancing Translational Sciences (NCATS))
